Test results as given in PubChem BioAssay (NCI).
Compounds without any hit were thinned out: in the full panel of roughly 83,000, 20% have a hit.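 Each cell line was grown in a 96-well plate and treated with one concentration of compound for 48 hours. Values below 10 were considered active.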 A number with no mark means an inactive call. Activity calls are given as the source filed them.

Each molecule was assayed on HL-60(TB) leukemia (assay: NCI-60 one-dose screen, 48 h (100 = growth as untreated, 0 = no growth, -100 = all killed)). Details: 10 µM unless noted.

SMILES	growth
Cc1nc2sc(C(=O)Nc3cccc(Br)c3)c(N)c2cc1C(=O)c1ccc(C(F)(F)F)cc1	98.7%
CN(C)CCC(=O)c1ccc([N+](=O)[O-])cc1	114%
COc1ncc(-c2ccc3nccc(C#CCN4CCN(S(C)(=O)=O)CC4)c3c2)cc1NS(=O)(=O)c1ccc(F)cc1F	-18.6% (active)
CC/C=C\C/C=C\C[C@H](O)C/C=C1/C(=O)C=C[C@@H]1C/C=C\CCCC(=O)O	32.6%
COc1ccc(Cn2c(Br)c3c(c2-c2cc(OC)c(OC)c(OC)c2)CCc2sc(N)nc2-3)cc1	-14.5% (active)
COC(=O)c1ccc(CSc2nnc(-c3ccncc3)o2)cc1	95.5%
CCCC#CCN(CC)CC	96.6%
Cc1ccc2c(c1)c1nc3cc(C)c(C)cc3nc1n2CCN(C)C	11%
c1ccc([I+]c2ccccc2)cc1	52%
Nc1c(Cl)cc(/C=C2\C=Cc3ccccc32)cc1Cl	104%
O=C(/C=C/c1ccccc1)CC(c1ccccc1)N1CCOCC1 (centres undefined)	70.7%
COc1c(C(=O)Nc2ccc(C)c(Br)c2)ccc2ccccc12	91.2%
C=C1C(=O)O[C@H]2[C@H]1CC/C(COC(=O)NCc1cc(OC)cc(OC)c1)=C\CC[C@@]1(C)O[C@@H]21	-20.1% (active)
CN1C(=O)N(C)C2NC(N/N=C/c3ccccc3)=NC21 (centres undefined)	99.6%
CCCCN(CCC#N)C(N)=O	99.6%
COc1cc(C2NN=C3c4ccccc4CCC32)cc(OC)c1OC (centres undefined)	74.1%
O=C(CC(=O)c1cccc(Cl)c1)c1cccc(Cl)c1	4.17% (active)
CC(CCC(=O)O)(NC(=O)c1ccc([N+](=O)[O-])cc1)C(=O)O (centres undefined)	94.9%
O=C1Nc2ccccc2/C1=C/C(=O)c1ccc(N2CCCC2)cc1	-10.8% (active)
C#C[C@]1(O)CC[C@H]2[C@@H]3CC=C4c5sc(Nc6ccccc6)nc5CC[C@]4(C)[C@H]3CC[C@@]21C	7.59% (active)

SMILES	growth
Cc1ccc(CC(=O)O)c(C)c1	98%
S=C(c1cccs1)N1CCN(c2cccc(Cl)c2)CC1	90.8%
CC(=O)NC(N)=S	70.8%
O=S(=O)(Nc1ncccn1)c1ccc(Nc2ccc3nnc(-c4ccncc4)n3n2)cc1	101%
CCOC(=O)C#Cc1c(C(=O)OCC)nnn1Cc1ccc(C(F)(F)F)cc1	39%
CC/C=C\C[C@H](O)C/C=C1/C(=O)C=C[C@@H]1C/C=C\CCCCO	36.4%
CC(=O)Cc1nsc(NC(=O)c2ccoc2COc2ccccc2)n1	98.5%
O=C(CCCCCCC(=O)Nc1ccccc1)NO	-0.31% (active)
Brc1ccc(C2CC(c3cccc(Nc4ccncc4)c3)=NN2c2ccccc2)cc1 (centres undefined)	56.9%
COc1nc2ccc(C)cc2cc1/C=[N+](\[O-])c1ccccc1	80.3%
Cn1cc(C(=O)c2nc(-c3c[nH]c4ccc(Br)cc34)no2)c2cc(Br)ccc21	82.9%
CC(=Nc1ccccc1)C1=C(O)C(Cc2cccc(F)c2)NC1=O (centres undefined)	-15.2% (active)
O=C1/C(=C/c2ccc(Cl)cc2)CN(C(=O)C(Cl)Cl)C/C1=C\c1ccc(Cl)cc1	-19.3% (active)
O=c1[nH]c(=S)[nH]c(O)c1/C=C1\C=Nc2ccccc21	90.4%
CN1C(=O)C(C2=NNC(c3ccccc3C(=O)O)C2)C(=O)N(C)C1=O (centres undefined)	95.5%
CN(CCC#N)c1ccc(/C=C2\NC(=O)NC2=O)cc1	92.2%
COc1cc(-c2nn(-c3cccc(NC(=O)c4ccc(Cl)c(C(F)(F)F)c4)c3)cc2-c2ccncc2)ccc1Cl	3.23% (active)
O=C1CCC23OC(c4ccccc4N12)C(O)C(O)C3O (centres undefined)	97%
CCCn1c(N)c(C(=O)CNc2ccc(I)cc2)c(=O)[nH]c1=O	-5.9% (active)
